Screening data deposited in PubChem BioAssay by National Center for Advancing Translational Sciences (NCATS).
A selection: hits, their analogues and other compounds. The true share with any hit is near 3.5%.
FBPA Giardia inh: qHTS Assay for Inhibitors of Fructose-1,6-bisphosphate Aldolase from Giardia Lamblia; 290,000 tested, 0.71% active; Potency, µM (doses to about 59.6 µM), hits mostly inhibitors; purified Giardia FBPA; A8B2U2; also: nearly all actives have a fitted effect of over 55% in size
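Giardia FBPA (40 nM reagent) was preincubated 10 min at RT with compound (up to 57.5 uM final), then substrate plus GAPDH/TPI/NAD/arsenate coupling system with diaphorase/resazurin was added; resorufin fluorescence (525/598 nm) was read after 20 min.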
LmPK inhibitor: qHTS Assay for Inhibitors of Leishmania Mexicana Pyruvate Kinase (LmPK); AID 1721, 2009; Q27686; purified LmPK, Kinase-Glo ATP luminescence, 1 h; Potency, µM (doses to about 57.5 µM), usual class: inhibitors; 290,000 tested, 0.37% active
Target sequence (Q27686 whole entry, looked up): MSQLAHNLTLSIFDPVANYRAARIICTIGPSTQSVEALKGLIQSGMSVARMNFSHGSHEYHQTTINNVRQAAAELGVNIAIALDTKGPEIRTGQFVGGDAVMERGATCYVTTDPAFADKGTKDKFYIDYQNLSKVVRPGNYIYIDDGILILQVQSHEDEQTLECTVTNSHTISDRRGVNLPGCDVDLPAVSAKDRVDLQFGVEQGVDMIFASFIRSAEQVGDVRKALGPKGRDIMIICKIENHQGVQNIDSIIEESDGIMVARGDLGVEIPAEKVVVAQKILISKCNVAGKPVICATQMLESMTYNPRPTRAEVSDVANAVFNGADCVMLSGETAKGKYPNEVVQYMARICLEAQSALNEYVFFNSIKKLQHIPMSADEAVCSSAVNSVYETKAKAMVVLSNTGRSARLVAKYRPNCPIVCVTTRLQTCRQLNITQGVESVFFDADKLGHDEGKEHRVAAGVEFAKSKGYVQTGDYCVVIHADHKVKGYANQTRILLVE
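Pyruvate kinase activity monitored as ATP production (luciferase luminescence). Conditions: 0.1 nM enzyme, 0.5 mM PEP, 0.1 mM ADP, 1 h, RT; normalized against uninhibited and no-enzyme wells.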
Tb PYK inh: qHTS of Trypanosoma Brucei Inhibitors; TbPYK enzyme, Kinase-Glo Plus ATP luminescence, 45 min; Potency, µM (series often up to 76.8 µM), usual class: inhibitors; 410,000 tested, 0.12% active; also: nearly all actives have a fitted effect of over 50% in size
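Assay buffer: 50 mM TEA pH 7.2, 100 mM KCl, 10 mM MgCl2, 0.05% BSA, 0.01% Tween-20. Pyruvate kinase from T. brucei plus substrate met compound, then ADP (130 uM final). Luminescence was read post 45 min RT.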
NS1 function inh: qHTS Assay for Inhibitors of Influenza NS1 Protein Function; 270,000 tested, 0.4% active; AID 2326, 2010; Potency, µM (highest dose often 46.1 µM); calls by dose curve; also: actives are rising curves; nearly all actives have a fitted effect of over 50% in size
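OD600 was taken as the measure of yeast growth restored by compound in an NS1-expressing S. cerevisiae strain. Cells had been washed out of glucose medium and diluted 1:100 into galactose -URA medium, pH 6.0.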
RE007 growth inh: qHTS Assay for Inhibitors of the HIV-1 protein Vpr. AID 651644, 2012. S. pombe RE007 Vpr strain, BacTiter-Glo ATP luminescence, 24 h. Potency, µM (top dose mostly 92.2 µM), actives largely listed as inhibitors. 360,000 tested, 0.21% active; active = well fitted falling curve with a large enough effect; inconclusive = small, poorly fitted or top-dose-only effect; inactive = no such curve, though single readings can be large or run the other way; also: nearly all actives have a fitted effect of over 50% in size
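Fission yeast strain RE007, carrying one chromosomally integrated HIV-1 vpr copy, was seeded at OD 0.01 in PMG+AL medium with 23 nL pinned compound. After 24 h at 30 °C and 99% humidity, viability was read by BacTiter-Glo luminescence.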
Sm TGR block: qHTS Assay for the Inhibitors of Schistosoma Mansoni Peroxiredoxins. purified TGR, DTNB reduction, TNB absorbance 405 nm. 360,000 tested, 3% active. Potency, µM (top dose mostly 114 µM), most hits filed as inhibitors; also: nearly all actives have a fitted effect of over 60% in size
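Kinetic colorimetric format: TGR-catalysed, NADPH-driven DTNB reduction monitored via TNB absorbance. Enzyme dispensed at 20 nM; compound exposure 15 min at room temperature before reaction start.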
Of the large screens only hits and unclear results are named; the others gave an inactive call; ! = not active in a repeat. Unless noted, calls follow the shape of the dose curve; as a rule, active = well fitted curve in the direction sought with a large enough effect; inconclusive = small, poorly fitted or top-dose-only effect, or another doubt; inactive = no such curve, though single readings can be large; an effect the other way counts as inactive or inconclusive.

Cc1ccc(Cn2c(C)c3cnn(CC(=O)NCCc4ccc(Cl)cc4)c(=O)c3c2C)cc1	none (no result: FBPA Giardia inh, LmPK inhibitor, NS1 function inh, RE007 growth inh)
S=C(Nc1ccccc1)Nc1ccccc1Br	Sm TGR block 45µM
CCOc1ccc(C2C(=O)N(C3CCCCCC3)CC(=O)N2CCc2ccc(Cl)cc2)cc1OC (stereo not given)	none (no result: FBPA Giardia inh, LmPK inhibitor, NS1 function inh, RE007 growth inh)
COc1ccc(OC)c(N2C(=O)/C(=C/c3ccco3)C(=O)NC2=S)c1	FBPA Giardia inh inconclusive, Tb PYK inh inconclusive, Sm TGR block 32µM
CCc1nnc(NS(=O)(=O)c2ccc(NC(=O)/C=C/C(=O)O)cc2)s1	Sm TGR block 5.6µM
O=C(C1CCCCC1)N(Cc1cccnc1)c1nc2ccc(Cl)cc2s1	none (no result: FBPA Giardia inh, LmPK inhibitor, NS1 function inh, RE007 growth inh)
O=C1CC(c2ccc(F)cc2)Cc2nc(N3CCc4ccccc43)ncc21 (stereo not given)	NS1 function inh 7.1µM (no result: Tb PYK inh, RE007 growth inh)
O=C(COC(=O)c1ccc(Br)o1)Nc1nc2ccccc2s1	none
O=C1NC(=S)N(c2ccc(F)cc2)C(=O)/C1=C\c1ccoc1	FBPA Giardia inh inconclusive, Tb PYK inh inconclusive, Sm TGR block 32µM (no result: NS1 function inh)
COc1ccc2c(C(=O)CN(C)C3CCCCC3)c[nH]c2c1	Sm TGR block 35.5µM
COc1ccc(C(=O)CSc2nnc(-c3cnccn3)n2Cc2ccco2)cc1	Sm TGR block 35µM
Cn1cnc([N+](=O)[O-])c1Sc1ccc(Br)cc1	Sm TGR block 22µM
Cc1ccc(CSc2nc3cccnc3n2Cc2ccc(C(=O)NC3CCCCC3)cc2)cc1	none (no result: FBPA Giardia inh, LmPK inhibitor, NS1 function inh, RE007 growth inh)
CCC(=O)N1c2nc(-c3ccco3)nn2C2(CCCCC2)[C@@H]2CCCC[C@@H]21	Sm TGR block 39.8µM (no result: FBPA Giardia inh, LmPK inhibitor, NS1 function inh, RE007 growth inh)
CCC(=O)N1CCc2cc(Br)cc(S(=O)(=O)NCCc3ccccc3Cl)c21	none (no result: FBPA Giardia inh, LmPK inhibitor, NS1 function inh, RE007 growth inh)
Cc1cccc(-n2cnc(C(=O)N3CCN(C)CC3)c2)n1	none (no result: Sm TGR block)
COc1ccc(CNC(=O)CCc2c(C)nc3c(c(C)nn3-c3ccccc3)c2C)cc1	none (no result: FBPA Giardia inh, LmPK inhibitor, NS1 function inh, RE007 growth inh)
Cc1cc(C(=O)C(C)Cl)c(C)n1Cc1ccco1 (stereo not given)	Sm TGR block 28µM (no result: NS1 function inh)
COc1ccc(/C=C2\CN(Cc3ccccc3)C/C(=C\c3ccc(OC)c(O)c3)C2=O)cc1O	Sm TGR block 44.7µM
C=CCn1c(-c2cccc3ccccc23)n[nH]c1=S	LmPK inhibitor 8.91µM (no result: Tb PYK inh)
O=S(=O)(c1ccccc1)c1nc(-c2ccccc2)oc1N1CCCCC1	Sm TGR block 22.4µM
Cc1ccc(Cl)cc1NC(=O)C(Cc1ccccc1)NS(=O)(=O)c1cccc2nsnc12 (stereo not given)	none (no result: FBPA Giardia inh, LmPK inhibitor, NS1 function inh, RE007 growth inh)
COc1ccc(NC(=O)c2ccc(-n3cccn3)c([N+](=O)[O-])c2)cc1	Sm TGR block 39.8µM
COC(=O)[C@H](COC(C)(C)C)NC(=O)O[C@@H]1C(=O)c2ccc(OC)cc2O[C@H]1c1ccc2c(c1)OCO2	none (no result: LmPK inhibitor, Tb PYK inh, NS1 function inh, RE007 growth inh, Sm TGR block)
O=C1CC(N2CCC(c3nc4ccccc4s3)CC2)C(=O)N1 (stereo not given)	RE007 growth inh inconclusive
Clc1ccc(CSC2=NCCN2)cc1Cl	none (no result: FBPA Giardia inh, LmPK inhibitor, Tb PYK inh, RE007 growth inh, Sm TGR block)
Cc1ccc(CN(C)C(=O)c2cccc(S(=O)(=O)N3CCN(Cc4ccccc4)CC3)c2)o1	Sm TGR block inconclusive (no result: FBPA Giardia inh, LmPK inhibitor, NS1 function inh)
C=CCn1c(Cc2c[nH]c3ccccc23)n[nH]c1=S	Tb PYK inh 12.6µM, NS1 function inh inconclusive
S=c1nc(-c2ccccc2)n(Cc2cccnc2)c2c1CCCC2	Sm TGR block inconclusive
Cc1ccc(NC(=O)C2CCC(CNS(=O)(=O)c3ccc4c(c3)CCCC(=O)N4)CC2)cc1F (stereo not given)	none (no result: FBPA Giardia inh, LmPK inhibitor, NS1 function inh, RE007 growth inh)
NCCS	FBPA Giardia inh 15.8µM!
O=C(Cc1csc(-c2ccccc2)n1)NCc1ccc(F)cc1	none
COC(=O)C1=C(C)NC(=S)NC1c1ccc(-c2cc(Cl)ccc2Cl)o1 (stereo not given)	Sm TGR block 13µM
